Data on 99 compounds can be found in PubChem BioAssay AID686978 (National Center for Advancing Translational Sciences (NCATS), 2013).

Molecules are shown by their SMILES. In all, about 420,000 compounds went through this assay and about 64,000 (15%) were called active. Another 27% or so got no clear call; they are omitted. Calls follow the shape of the dose curve; as a rule, active = well fitted inhibition curve with a large enough effect; inconclusive = small, poorly fitted or top-dose-only effect; inactive = flat fitted curve, though single readings scatter. These entries were drawn from the full list. A call without a number means that no potency is given here.
Potency is read from the fitted curve at half-maximal effect.

The test can be described thus: qHTS for Inhibitors of human tyrosyl-DNA phosphodiesterase 1 (TDP1): qHTS in cells in absence of CPT. Also: nearly all actives have a fitted effect of over 55% in size. Particulars: DT40 Tdp1-/- hTDP1 cells, no CPT, ATP luminescence, 48 h; activity change, negative = growth inhibition: at 46.2 µM (top of the series). Summed up:
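Chicken DT40 Tdp1-/- cells stably complemented with human TDP1 were seeded at 400 cells/well with DMSO in place of 20 nM camptothecin. After compound pinning, cells grew at least 48 hr at 37 °C; viability read by CellTiter-Glo luminescence.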
In the case of `CCOc1ccc(CNC(=O)C2CCC(=O)N2C2CCCC2)cc1OC` (centres undefined), the Potency result was “inactive”.
Take `COC(=O)c1ccc(CSc2nncn2C)cc1`: the Potency entry was “inactive”.
Consider `COc1ccc(/C=C(\C#N)C(=O)OCC(=O)N(C)C2CCS(=O)(=O)C2)cc1` (centres undefined), for which the Potency entry is “inactive”.
Next, `CC1=NNC(=O)C1CC(=O)N/N=C/c1ccncc1` (centres undefined): “inactive”.
Next, `O=C(N/C(=C\c1ccc([N+](=O)[O-])cc1)C(=O)N1CCCCC1)c1ccco1`: “inactive”; `CS(=O)(=O)c1ccc2nc(NC(=O)C3C4C=CC(C4)C3C(=O)O)sc2c1` (centres undefined): “inactive”; `Cc1cccc(CSc2nnc(C)c(=O)n2N)c1`: “inactive”.
For `CCCC(=O)Nc1cccc(NC(=S)NC(=O)C(C)Oc2ccc(Cl)cc2Cl)c1` (centres undefined), the Potency entry was “inactive”.
In the case of `O=C(CSc1nc2ccccc2[nH]1)N/N=C/C=C\c1ccccc1[N+](=O)[O-]`, the Potency was 20.6 µM (active).
As to `CC(CC(=O)Nc1cc(C(F)(F)F)ccc1Cl)c1ccccc1` (centres undefined), the Potency entry is “inactive”.
As to `CNC(=O)CN1C(=O)c2ccccc2S1(=O)=O`, the Potency result was “inactive”.
Consider `CN(C)CCCNC(=S)NCc1ccc(Cl)cc1`, for which the Potency entry is “inactive”.
The figure for `CCOCCCn1c(SCC(=O)Nc2ccc(CC)cc2)nc2ccccc2c1=O` is 13 µM (active).
The entry for `CCOC(=O)CSc1nc2ccc(C)cc2[nH]1` is “inactive”; for `CSc1ccc(/C=N/N2CCN(Cc3ccccc3Cl)CC2)cc1` it is “inactive”.
Regarding `NC(=O)c1nsc(C(=O)N(CCCN2CCOCC2)C(C(=O)NC2CCCCC2)c2ccc(Cl)cc2)c1N` (centres undefined), the Potency entry was “inactive”.
As to `CC/C(C)=N/Nc1nc2sc3c(c2c(=O)[nH]1)CC(C)(C)OC3`, the Potency result is “inactive”.
The figure for `CC1C(=O)N(Cc2cn(Cc3ccco3)nn2)CCS(=O)(=O)N1Cc1ccc(-c2cccc(CO)c2)cc1` (centres undefined) is 9.2 µM (active); for `COc1ccc(NC(=S)NC2CCS(=O)(=O)C2)cc1` (centres undefined) it is “inactive”.
Next, `O=S(=O)(c1cccc(C(F)(F)F)c1)N1CCN(c2cnccn2)CC1`: “inactive”; `C#CCCCc1nc2ccccc2c(=O)n1N`: “inactive”; `COc1ccccc1C(=O)N/C(=C/c1ccco1)C(=O)Nc1ccc(C(=O)O)cc1`: “inactive”.
Take `CC(C)(C)C(=O)Nc1ccc(-c2cn3cccnc3n2)cc1`: the Potency entry was “inactive”.
On to `C=CCC[C@H](Cc1ccc(F)cc1)C(=O)OC[C@@H](Cc1c[nH]c2ccccc12)NC(=O)[C@H](CC=C)CC(=O)N[C@H](CO)Cc1ccccc1`, for which the Potency was 20.6 µM (active).
Next, `CCOC(=O)c1c(NC(=O)c2ccc(S(=O)(=O)N3CCCC(C)C3)cc2)sc2c1CCN(C(C)C)C2` (centres undefined): 10.3 µM (active).
For `COCCCNC(=O)Cn1cc(C(=O)C2CC2)c2ccccc21`, the Potency result is “inactive”.
In the case of `O=C(CN1C(=O)COc2ccc(Cl)cc21)N1CCOCC1`, the Potency result was “inactive”.
The entry for `CC(=O)N(CN1C(=O)C2C3C=CC(C3)C2C1=O)c1cccc(Cl)c1` (centres undefined) is “inactive”.
Consider `O=c1c(-c2ccc(F)cc2)nc2cncnc2n1-c1ccccc1`, for which the Potency entry was “inactive”.
For the compound `O=C(O)COc1ccc(/C=N/O)cc1Br`, the Potency result is “inactive”.
`Cc1csc(Nc2ccc(Cl)cc2)[n+]1-c1ccc(Cl)cc1`: the Potency is 25.9 µM (active).
As to `Cc1nc(N2CCOCC2)c2c(C)c(C(=O)Nc3ccc(C(F)(F)F)cc3)sc2n1`, the Potency was 18.4 µM (active).
The entry for `O=C(COC(=O)CNC(=O)C1CCCCC1)Nc1cccc(F)c1` is “inactive”; for `O=C(O)/C=C\C(=O)Nc1ccc(OCc2ccccc2)cc1` it is “inactive”; for `Cc1ccc(-n2c(C)nnc2SCC(=O)NC2CC2)cc1` it is “inactive”.
Turning to `Cc1ccnc(N)c1`, the Potency entry was “inactive”.
The entry for `C=CCOc1ccc(/C=N/n2cncn2)cc1OC` is “inactive”; for `Cc1nc2ccc(S(=O)(=O)NC(C(=O)N3CCCCCC3)C(C)C)cc2s1` (centres undefined) it is “inactive”; for `CC1Cc2[nH][nH]c(=O)c2C(C2CCCC2)O1` (centres undefined) it is “inactive”.
Turning to `COc1cccc(C(c2c(O)cc(C)n(Cc3ccco3)c2=O)N2CCN(c3ccccc3)CC2)c1` (centres undefined), the Potency result was “inactive”.
Turning to `COc1ccc(NC(=O)CSc2nc(SC)ns2)c(OC)c1`, the Potency result was “inactive”.
The figure for `CN(CC(=O)Nc1ccc(S(=O)(=O)N2CCCC2)cc1)Cc1ccc(Cl)c(Cl)c1` is 18.4 µM (active).
Consider `COc1ccc(CCNC(=O)c2cc(-c3ccc4c(c3)OCO4)on2)cc1OC`, for which the Potency result was “inactive”.
Consider `Cc1cccc(C)c1NC(=O)C(Cl)C(=O)c1ccccc1` (centres undefined), for which the Potency is 7.31 µM (active).
Consider `Cc1nnc(C)c2c(C)n(N)c(C)c12`, for which the Potency entry was “inactive”.
In the case of `C[C@H](CO)N1C[C@H](C)[C@@H](CN(C)C(=O)c2cnccn2)Oc2ncc(Br)cc2C1=O`, the Potency entry is “inactive”.
Consider `Cc1ccc(S(=O)(=O)N/N=C(\c2ccccc2)C2CC2)cc1`, for which the Potency entry was “inactive”.
Take `COc1ccccc1-c1nc(SC)n[nH]1`: the Potency entry is “inactive”.
As for `Cc1ccc(F)c(S(=O)(=O)NC(=O)C2(C)CCN2C(=O)c2ccco2)c1` (centres undefined), the Potency result was “inactive”.
`COc1ccc(N(CC(=O)NCC2CCCO2)C(=O)CCC(=O)Nc2nccs2)c(OC)c1` (centres undefined): the Potency entry was “inactive”.
As for `CCOC(=O)c1sc(=S)n(-c2cccc(OC)c2)c1N`, the Potency was 11.2 µM (active).
Regarding `COc1ccc(NC(=O)COC(=O)C2COc3ccccc3O2)cc1` (centres undefined), the Potency entry was “inactive”.
As for `Cc1cccc(-n2c(=O)c3c(c4cc(C)ccc4n3C)n(CC(=O)Nc3ccccc3Cl)c2=O)c1`, the Potency entry is “inactive”.
`Cc1ccccc1N/N=C/c1ccc(N2CCOCC2)cc1`: the Potency result is “inactive”.
As to `COc1cc(Cl)c(C)cc1Nc1nnc(-n2nc(C)cc2C)c2ccccc12`, the Potency result was “inactive”.
Regarding `O=C(NC(=O)N1CCSCC1)c1c(Cl)cccc1Cl`, the Potency entry is “inactive”.
For the compound `COc1ccc(S(=O)(=O)N2CCC(C(=O)NCCC(=O)Nc3ccccc3OC)CC2)cc1`, the Potency result was “inactive”.
`COc1ccc(CN2CC[C@H]3C=CC[C@@H](C(=O)N4CCOCC4)[C@H]3C2=O)cc1OC`: the Potency result is “inactive”.
Consider `CCN(CC)c1ccc(NC(=O)Cn2nc3c(cc2=O)CCCC3)c(C)c1`, for which the Potency result is “inactive”.
The entry for `O=C(Cc1c(F)cccc1Cl)Nc1ccc(-n2cnnn2)cc1` is “inactive”.
The entry for `N#Cc1ccc(-c2ccc(F)cc2)nc1Sc1ccccc1` is “inactive”.
As to `COc1ccc(F)cc1S(=O)(=O)Nc1ccc2c(c1)OCO2`, the Potency result was “inactive”.
Take `O=C1NC[C@@H](c2ccccc2)OC(=O)[C@H](Cc2ccc(F)cc2)CC/C=C/C[C@H]1CC(=O)N(CCO)Cc1ccccc1`: the Potency is 14.6 µM (active).
Take `O=C(c1ccc2c(c1)N(Cc1ccccc1F)C(=O)c1ccccc1S2(=O)=O)N1CCOCC1`: the Potency entry is “inactive”.
Take `COc1ccc(/C=N/NC(=O)Nc2ccc3nsnc3c2)c(OC)c1`: the Potency entry is “inactive”.
Take `COc1ccccc1NC(=O)COC(=O)Cc1ccc(S(=O)(=O)N2CCCCC2)s1`: the Potency entry is “inactive”.
For `Cc1ccc(CN2C(=O)CCC2C(=O)NCCCN2CCCCC2C)cc1` (centres undefined), the Potency result is “inactive”.
On to `O=c1c2c(nc3nc[nH]n13)CCC2`, for which the Potency entry is “inactive”.
As for `CCCNC(=O)c1ccc(N2CCC3(CC2)CC(c2ccc(Cl)cc2)=NO3)c([N+](=O)[O-])c1`, the Potency was 20.6 µM (active).
In the case of `CCC(C)C1(C2CCCC2)NC(=O)NC1=O` (centres undefined), the Potency result is “inactive”.
Regarding `CCc1cc2c(cc3c(=O)n(CC(=O)N4CCN(c5cc(Cl)ccc5C)CC4)nc(CC)n32)s1`, the Potency entry was “inactive”.
`NS(=O)(=O)c1cc2c(cc1Cl)NC(C(Cl)Cl)NS2(=O)=O` (centres undefined): the Potency result is “inactive”.
Regarding `CC(=O)c1ccc(S(=O)(=O)Nc2ccc(-c3ccc4nncn4n3)cc2)cc1`, the Potency result is “inactive”.
In the case of `CCN(CC)S(=O)(=O)c1ccc(Cl)c(C(=O)NCCN2CCOCC2)c1`, the Potency result is “inactive”.
Consider `COC(=O)c1ccc(NC(=O)CSc2nc(N)c(NC(=O)c3ccc(Br)o3)c(=O)[nH]2)cc1`, for which the Potency entry was “inactive”.
Turning to `Cc1c(CCOC(=O)CC23CC4CC(CC(C)(C4)C2)C3)sc[n+]1Cc1ccc([N+](=O)[O-])cc1`, the Potency is 18.4 µM (active).
In the case of `Cc1cc(=O)[nH]c(N/N=C/c2ccc3c(c2)OCCO3)n1`, the Potency result was “inactive”.
For `CC(C)Cn1cnc2c1c(=O)n(CC(O)c1ccccc1)c(=O)n2CC(C)C` (centres undefined), the Potency entry was “inactive”.
As for `N#Cc1ccc(OCC(=O)NC(=O)NC2CCS(=O)(=O)C2)cc1` (centres undefined), the Potency entry was “inactive”.
`CCOCCn1c(-c2ccccc2)nc2ccccc21`: the Potency is 18.4 µM (active).
With `CCC(C)N(C(=O)CSc1nnnn1-c1ccccc1OC)C1CCS(=O)(=O)C1` (centres undefined), the Potency result is “inactive”.
For `O=C(NCCc1c[nH]c2ccccc12)C(=O)NCC1CCCO1` (centres undefined), the Potency entry was “inactive”.
Take `COc1ccc(-c2cn3nc(N4CCC(C(=O)Nc5cccc(C)c5C)CC4)sc3n2)cc1`: the Potency was 11.6 µM (active).
On to `S=c1[nH]nc(CSCc2ccc(Cl)cc2Cl)n1-c1ccccc1`, for which the Potency is 15.8 µM (active).
For the compound `C#CCOc1ccc(C2CC(=O)Nc3c2c(C)nn3-c2nc(C)cc(C)n2)cc1` (centres undefined), the Potency was 20.6 µM (active).
The entry for `c1ccc(CNc2ncncc2-c2cccnc2)cc1` is “inactive”; for `C/C(CC(=O)NCc1ccc(Cl)cc1)=N\NC(=O)COc1ccc(C)cc1Br` it is 3.26 µM (active).
For `N#Cc1c(N)sc2c1CCN(C(=O)OCc1ccccc1)C2`, the Potency result was “inactive”.
On to `COc1cccc(CNC(=O)C2CCN(S(=O)(=O)c3cccc4cccnc34)CC2)c1`, for which the Potency entry is “inactive”.
As for `CCOc1ccc(NC(=O)c2cccc3c2C(=O)N(CC2CCCO2)C3)cc1` (centres undefined), the Potency result was “inactive”.
For `CCn1cc(C(=O)NCc2ccccc2)c(=O)c2cc(S(=O)(=O)N3CCCCC3)ccc21`, the Potency was 7.31 µM (active).
On to `C#CCOCCOCCOCCNc1nc(N2CCN(C(=O)C([C@@H](C)CC)n3cc(C(N)COC(=O)C(F)(F)F)nn3)CC2)nc(N2CCN(C(=O)[C@H](CCCCN)n3cc(C(N)CC(C)C)nn3)CC2)n1` (some centres undefined), for which the Potency result was “inactive”.
In the case of `COc1cc(-c2nc(-c3ccncc3)no2)cc(OC)c1OC`, the Potency result was “inactive”.
Next, `CCOC(=O)C1=CN(Cc2ccc(Br)cc2)S(=O)(=O)N(C)C1C` (centres undefined): “inactive”; `O=C(CCl)Nc1ccc(Sc2ccc(NC(=O)CCl)cc2)cc1`: 5.17 µM (active).
With `Cc1ccc(Cl)c(OCC(=O)N2CCc3ccccc3C2)c1`, the Potency entry was “inactive”.
Consider `CCOc1ccccc1/C=c1\sc2nc(-c3ccco3)nn2c1=O`, for which the Potency result was “inactive”.
In the case of `COc1ccc(S(=O)(=O)N2CCOC2CNC(=O)C(=O)NCc2ccncc2)cc1OC` (centres undefined), the Potency result was “inactive”.
Turning to `COc1ccc(OCC(O)CNCCNc2nccc(C(F)(F)F)n2)cc1` (centres undefined), the Potency entry was “inactive”.
